Test results from PubChem BioAssay AID1159580 (chemical genetic matrix, 2015).
Several values for one entry are separate records, joined by “and”; a condition that tells them apart may be missing. Equal entries are not always repeated. Among all 5,500 compounds or so, about 2,000 (36%) were called active. Roughly 18% stayed inconclusive and do not appear here. Cut-off read from the data, not from the text of the source: active = normalized growth mostly below about 0.91 (no sharp cut-off); inconclusive = no clear call, values can overlap the other calls; inactive = mostly above about 0.92. This is one part of the list.

Assay: chemical genetic growth profiling, strain panel (AID 1159580);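 note: tested at 20 µM; growth read once vehicle control cultures reached saturation at 30 °C; 1 = growth at the plate median or of vehicle wells; lower values mean less growth of the strain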
Conditions: S. cerevisiae deletion strains, growth OD

Measured: normalized growth

CN(C)CCCN1c2ccccc2Sc2ccccc21
inactive: locus YAL013W, strain DEP1, hits give low values 0.988 and 0.967 | locus YAL021C, strain ccr4, hits give low values 0.92 | locus YAL026C, strain drs2, hits give low values 0.936 | locus YAL030W, strain snc1, hits give low values 1.01 | locus YAL040C, strain CLN3, hits give low values 0.964 | locus YBL061C, strain skt5, hits give low values 1 | locus YBR009C, strain hhf1, hits give low values 0.985 | locus YBR021W, strain FUR4, hits give low values 0.961 | locus YBR023C, strain chs3, hits give low values 1 | locus YBR171W, strain sec66, hits give low values 0.996 | locus YBR229C, strain ROT2, hits give low values 0.999 | locus YBR231C, strain swc5, hits give low values 1.03 | locus YBR279W, strain paf1, hits give low values 0.977 | locus YCL011C, strain gbp2, hits give low values 0.996 | locus YCL016C, strain dcc1, hits give low values 1.01 | locus YCL029C, strain bik1, hits give low values 1.02 | locus YCL061C, strain MRC1 (second series), hits give low values 0.983 | locus YCL061C, strain MRC1, hits give low values 0.993 | locus YCL069W, strain vba3, hits give low values 0.978 | locus YCR088W, strain abp1, hits give low values 0.984 | locus YDL005C, strain med2, hits give low values 1.03 | locus YDL035C, strain GPR1, hits give low values 1.02 | locus YDL040C, strain nat1, hits give low values 1 | locus YDL074C, strain BRE1, hits give low values 1.01 | locus YDL101C, strain DUN1, hits give low values 1.03 | locus YDL134C, strain PPH21, hits give low values 1.01 | locus YDL185W, strain tfp1, hits give low values 1.01 | locus YDL192W, strain arf1, hits give low values 1.02 | locus YDR001C, strain nth1, hits give low values 0.985 | locus YDR069C, strain doa4, hits give low values 0.94 | locus YDR101C, strain arx1, hits give low values 1.01 | locus YDR137W, strain rgp1, hits give low values 1.13 | locus YDR150W, strain NUM1, hits give low values 1.01 | locus YDR159W, strain sac3, hits give low values 0.984 | locus YDR162C, strain NBP2, hits give low values 1 | locus YDR195W, strain ref2 1.07 | locus YDR297W, strain sur2, hits give low values 1.01 | locus YDR318W, strain mcm21, hits give low values 1.02 | locus YDR334W, strain swr1, hits give low values 0.95 | locus YDR335W, strain msn5, hits give low values 0.994 | locus YDR363W, strain ESC2, hits give low values 0.976 | locus YDR388W, hits give low values 1.01 | locus YDR392W, strain spt3, hits give low values 1.09 | locus YDR502C, strain sam2, hits give low values 1.01 | locus YEL003W, strain gim4, hits give low values 0.994 | locus YEL037C, strain rad23, hits give low values 0.976 | locus YEL061C, strain CIN8 (second series), hits give low values 0.96 | locus YEL061C, strain CIN8, hits give low values 1 | locus YER002W, strain NOP16, hits give low values 0.988 | locus YER015W, strain faa2, hits give low values 0.991 | locus YER016W, strain bim1, hits give low values 0.986 | locus YER110C, hits give low values 1.02 | locus YER111C, strain swi4, hits give low values 0.973 | locus YER155C, strain BEM2 (second series), hits give low values 1.01 | locus YER155C, strain BEM2, hits give low values 1 | locus YER167W, strain BCK2, hits give low values 1.01 | locus YFR010W, strain ubp6, hits give low values 0.92 | locus YGL078C, strain dbp3, hits give low values 1.01 | locus YGL086W, strain mad1, hits give low values 1.02 | locus YGL167C, strain pmr1, hits give low values 0.981 | locus YGL173C, strain kem1, hits give low values 0.981 | locus YGL227W, strain vid30, hits give low values 0.996 | locus YGL240W, strain doc1, hits give low values 1.04 | locus YGL248W, strain PDE1, hits give low values 1 | locus YGL253W, strain hxk2, hits give low values 0.994 | locus YGR078C, strain PAC10, hits give low values 1.01 | locus YGR135W, strain pre9, hits give low values 0.993 | locus YGR229C, strain SMI1, hits give low values 0.971 | locus YGR252W, strain gcn5, hits give low values 0.975 | locus YHR013C, strain ard1, hits give low values 0.964 | locus YHR027C, strain rpn1, hits give low values 0.989 | locus YHR030C, strain SLT2, hits give low values 1 and 1.01 | locus YHR079C, strain IRE1 (second series), hits give low values 1.01 | locus YHR079C, strain IRE1, hits give low values 1.01 | locus YHR094C, strain hxt1, hits give low values 1.01 | locus YHR129C, strain ARP1, hits give low values 1.02 | locus YHR142W, strain chs7, hits give low values 1.01 | locus YHR200W, strain rpn10, hits give low values 1.02 | locus YIL066C, strain RNR3, hits give low values 1 | locus YIL073C, strain SPO22, hits give low values 1.02 | locus YIL125W, strain kgd1, hits give low values 1.01 | locus YIR030C, strain dcg1, hits give low values 1.02 | locus YJL092W, strain hpr5, hits give low values 0.989 | locus YJL095W, strain BCK1 (second series), hits give low values 1 | locus YJL095W, strain BCK1, hits give low values 0.987 and 1.02 | locus YJL115W, strain asf1, hits give low values 0.975 | locus YJL129C, strain trk1, hits give low values 1.01 | locus YJL134W, strain LCB3, hits give low values 1 | locus YJL154C, strain vps35, hits give low values 0.977 | locus YJL164C, strain tpk1, hits give low values 0.992 | locus YJL166W, strain qcr8, hits give low values 0.995 | locus YJL168C, strain set2, hits give low values 1.02 | locus YJL187C, strain SWE1 (second series), hits give low values 1 | locus YJR043C, strain POL32, hits give low values 1.02 | locus YJR066W, strain TOR1, hits give low values 0.963
